# Cycloheximide cs – counter-screen for Shiga toxin inhibitors: cycloheximide protein synthesis inhibition | cell reporter, cycloheximide protein synthesis inhibition counterscreen | max response, % | 12% of 300,000 active; in the data active means max response mostly above about 13%, no sharp cut-off; inactive means mostly below about 14%; further: read at 38.3 µM for the half of the compounds with a filed dose; 0% is about no effect
# NS1 function inh – blocks influenza NS1 protein function. Potency, µM (titrated, usually from 46.1 µM), for inactives: at the highest dose activity, positive = more growth. 0.4% of 270,000 active. AID 2326; calls by dose curve; further: potency means the concentration at half of the fitted maximal effect; actives are rising curves; nearly all actives have a fitted effect of over 50% in size
#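 In this qHTS, NS1 from influenza A is expressed in budding yeast, where it slows growth. Cells are switched from glucose to 2% galactose medium (pH 6.0, -URA), treated with compound, and growth recovery is read at OD600.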
# Shiga inhibitor – Shiga toxin inhibition | Vero cells, Shiga toxin protein synthesis inhibition reporter | inhibition, % at 38.7 µM | 9.2% of 290,000 active; in the data active means inhibition mostly above about 28%, no sharp cut-off; inactive means mostly below about 43%; further: 0% is about no effect
# Pf growth 48h – P. falciparum growth inhibition at 48 hours (one generation); 5.9% of 310,000 active; AID 504832; Potency, µM (titrated, usually from 28.7 µM), for inactives: at the top dose activity change, negative = inhibition, most hits filed as inhibitors; P. falciparum luciferase growth in erythrocytes, 48 h; further: potency means the concentration at half of the fitted maximal effect; on the % scale 0 is the no-effect control and ±100 the full control effect
#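 Compounds are pin-transferred into medium, infected erythrocytes (2% hematocrit, 0.1% parasitemia final) are added, and plates sit one parasite generation at 37 C in 5% CO2. Detection reagent is then added and luminescence measured.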
# Pf growth 96h – P. falciparum growth inhibition at 96 hour, primary screen for plastid delayed-death inhibitors | P. falciparum luciferase reporter growth, 96 h | Potency, µM (series often up to 28.7 µM), inactives show top-dose activity change, negative = inhibition, hits mostly inhibitors | 6.9% of 320,000 active; further: potency means the concentration at half of the fitted maximal effect; on the % scale 0 is the no-effect control and ±100 the full control effect
#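 Two-generation exposure (96 h) targets delayed-death phenotype. Reporter parasites carrying integrated firefly luciferase, in red cells at 2% hematocrit and 0.05% parasitemia final, kept at 37 C, 5% CO2; luminescence loss indicates inhibition.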
# Giardia FBPA inh – inhibitors of Giardia lamblia fructose-1,6-bisphosphate aldolase; purified Giardia FBPA; Potency, µM (highest dose often 59.6 µM), without a hit: at the highest dose activity, negative = inhibition, actives largely listed as inhibitors; 0.71% of 290,000 active; AID 2451; further: potency means the concentration at half of the fitted maximal effect; on the % scale 0 is the no-effect control and ±100 the full control effect; nearly all actives have a fitted effect of over 55% in size
# Target sequence (A8B2U2 whole entry, looked up): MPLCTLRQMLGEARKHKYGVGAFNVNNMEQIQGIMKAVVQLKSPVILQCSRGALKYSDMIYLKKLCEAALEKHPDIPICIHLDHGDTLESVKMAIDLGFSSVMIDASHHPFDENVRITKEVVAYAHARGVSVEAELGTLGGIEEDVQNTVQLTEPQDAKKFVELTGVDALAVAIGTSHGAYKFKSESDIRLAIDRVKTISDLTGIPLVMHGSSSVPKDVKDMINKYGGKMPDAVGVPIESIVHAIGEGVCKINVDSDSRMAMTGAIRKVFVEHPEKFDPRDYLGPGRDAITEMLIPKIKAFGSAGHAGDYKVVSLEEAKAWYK
#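 Giardia FBPA (40 nM reagent) was preincubated 10 min at RT with compound (up to 57.5 uM final), then substrate plus GAPDH/TPI/NAD/arsenate coupling system with diaphorase/resazurin was added; resorufin fluorescence (525/598 nm) was read after 20 min.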
# An asterisk follows results filed as active; ? = inconclusive; . = no result given; + = active, no number; ! = a repeat was not active. Hits are enriched below; roughly 21% of the tested compounds scored in any of these assays. Unless noted, the call rests on the fitted dose curve; in most records, active means well fitted curve in the direction sought with a large enough effect; inconclusive means small, poorly fitted or top-dose-only effect, or another doubt; inactive means no such curve, though single readings can be large; an effect the other way counts as inactive or inconclusive.
SMILES,Cycloheximide cs,NS1 function inh,Shiga inhibitor,Pf growth 48h,Pf growth 96h,Giardia FBPA inh
Cc1ccc2c(=O)cc(C(=O)NC3CCS(=O)(=O)C3)oc2c1C (configuration not stated),13,14%,13,10%,?,5%
Cc1csc(N/N=C\c2cccnc2)n1,58*,.,91*,-10%,19%,?
Cc1cc(C)c2c(c1)/C(=N\N=c1\sc3ccccc3n1C)C(=O)N2,-1,-2%,28,?,?,-3%
O=C(Nc1cccc(C(=O)O)c1)Nc1cccc2ccccc12,21*,3%,29,.,242%,6%
COc1cccc(C2CC(c3ccc(C)cc3)=NN2C(=O)c2ccccc2F)c1OC (configuration not stated),9,7%,-5,5.2µM*,4.1µM*,2%
COCCCNc1ncnc2c1cnn2-c1ccc(C)cc1C,11,5%,11,-1%,9%,-7%
CN(C)CCCNC(=O)c1ccc(-c2nc(-c3ccc(Cl)cc3)cs2)cc1,-10,-130%,-18,2.6µM*,1.5µM*,3%
CCCCC(=O)Nc1cccc(-c2cn3ccccc3n2)c1,29*,-7%,108,41%,65%,0%
COCC(C)n1c(SCC(=O)N2CC(=O)Nc3ccccc32)nc2ccccc2c1=O (configuration not stated),.,.,.,13µM*,?,.
Cc1cccc(NC2=NC(C)(C)N=C(N)N2)c1,-2,2%,30,0.0059µM*,-23%,-1%
COC(C)(C)[C@@H](O)COc1c2ccoc2cc2oc(=O)ccc12,.,.,.,6%,25%,.
O=C(c1ccccc1)[C@H](Nc1ccc2ccccc2c1)c1ccccc1,.,-18%,.,.,.,.
CC(C)(C)Nc1nc(Cl)nc(Nc2ccccc2)n1,56*,-16%,88*,75%,88%,-9%
CCOc1ccc2ncc(S(=O)(=O)c3ccccc3)c(N3CCN(c4ccc(OC)cc4)CC3)c2c1,-5,12%,-1,8.3µM*,2.9µM*,5%
O=C1CCN(Cc2nnnn2CC2CCCO2)c2ccccc2N1 (configuration not stated),-3,7%,51,20%,15µM*,9%
CC12CN3CC(C)(CN(C1)C3c1ccncc1)C2=O (configuration not stated),5,2%,27,0%,31%,3%
O=C(N/N=C/c1ccc(Br)s1)c1ccc([N+](=O)[O-])cc1,11,.,-11,2.1µM*,-11%,-4%
O=C(CCC1CCCCC1=O)c1ccccc1 (configuration not stated),18,5%,33,56%,?,7%
CCOC(=O)c1ccc(NC(=O)C23CCC(C)(C(=O)O2)C3(C)C)cc1 (configuration not stated),50*,-1%,65*,44%,18%,0%
CC1CC(C)CN(C(=O)Cn2nnc(-c3ccc(Br)cc3)n2)C1 (configuration not stated),7,2%,-3,0%,-13%,.
Cc1cc(Cl)n2c(nc3ccccc32)c1C#N,-2,.,17,8.3µM*,?,-7%
CC1CC1c1ccc(/C=C(\C#N)C(=O)Nc2ccc(Cl)cc2)o1 (configuration not stated),63*,-5%,113*,134%,106%,-2%
OC1(c2ccccc2)CCN(Cc2ccccc2)CC1,10,.,-14,3%,?,0%
O=C(NCC(=O)N(c1cccc(F)c1)C(C(=O)NC1CCCC1)c1cccnc1)c1ccco1 (configuration not stated),1,-15%,-16,14%,-3%,2%
Cc1cccc(OCC(=O)NCC(C)(C)N2CCOCC2)c1,.,.,.,1%,?,.
SMILES,Cycloheximide cs,NS1 function inh,Shiga inhibitor,Pf growth 48h,Pf growth 96h,Giardia FBPA inh
Cc1ccc(Cn2ccsc2=NC(=O)COC(=O)c2ccc(NC(=O)CC#N)cc2)cc1,.,.,.,13µM*,10µM*,.
COc1cccc(CN2C(=O)C(C)Oc3ccccc32)c1 (configuration not stated),-5,-2%,-3,?,?,-5%
COc1ccc(-c2coc3cc(O)ccc3c2=O)c(O)c1O,.,.,.,.,.,18µM*
Nc1c2c(nc3sc4c(c13)CCCC4)CCCCCC2,2,1%,15,10%,35%,6%
N/C(=N\OC(=O)c1ccc(Cl)cc1)c1nonc1N,44*,-8%,78*,37%,43%,-2%
O=c1[nH]c(=S)[nH]c2c1CN(CCCN1CCOCC1)CN2,.,0%,.,.,.,.
O=C(COc1ccccc1-c1ccccc1)N/N=C/c1ccccn1,-3,-10%,-5,?,1%,0%
CC(C)=C[C@H]1[C@@H](COC(=O)c2ccccc2Cl)C1(C)C,.,-8%,.,.,.,.
Nc1cc(C(=O)c2ccccc2)ccc1N1CCOCC1,27*,20%,117*,97%,30%,2%
COc1ccccc1-c1nnc(NC(=O)OCC(C)C)s1,-2,-8%,-9,69%,205%,-1%
COc1cccc(C2c3[nH]c4ccccc4c3C[C@H]3C(=O)N(C)CC(=O)N23)c1 (some centres not stated),-1,-3%,-4,7.4µM*,7.4µM*,2%
COc1cccc(C2CC(c3ccccc3Cl)n3ncnc3N2)c1 (configuration not stated),2,-2%,12,-5%,-3%,8%
COc1cc(/C=C/C(=O)Nc2cccc(S(=O)(=O)NC3=NCCCCC3)c2)ccc1OCC#N,.,.,.,10µM*,?,.
Cc1ccc(C(=O)N2c3ccccc3N(Cc3ccccc3)C(=O)C2(C)C)cc1,-4,-75%,9,12µM*,7.4µM*,0%
Cc1ccc(CC2C(=O)N(c3ccc(C)cc3)C(=O)C2C)cc1 (configuration not stated),47*,.,80*,35%,13%,2%
CC(C)CCCC(C)CCCC(C)CCCC(C)C(=O)O (configuration not stated),-3,.,21,.,.,23%
O=S(=O)(NCCO)c1cc[c]([Sb])cc1,.,-6%,.,.,.,.
COc1ccc(N2C(=O)C3CCCCC3C2=O)cc1NC(=O)c1ccccc1 (configuration not stated),4,-1%,46,2%,10%,1%
CCc1cc(CNC(=O)C2CCC(=O)N(CCc3cccc(F)c3)C2)on1 (configuration not stated),-3,2%,10,3%,13µM*,-3%
COc1ccc(NC(=O)c2nc[nH]c2C(=O)N[C@@H](C)C(=O)OC(C)(C)C)cc1,-3,-52%,2,?,?,-23%
Cc1ccc(OCC(=O)N/N=C\c2cccs2)c([N+](=O)[O-])c1,39*,-2%,37*,0%,27%,0%

# Assay outcomes (PubChem BioAssay)
